# In PMC8384837, “Expanding the binding specificity for RNA recognition by a PUF domain”:
# Key:
# Assay in all cases: yeast three-hybrid, YBZ-1, SC-Leu-His + 0.5 mM 3-AT, 4 days
# Details in all cases: tags: N-Gal4 AD-HA kept; label: inside an RPR1-promoter hybrid RNA with tandem MS2 sites; ssRNA
# PUM1 PUF domain R8-VYR = PUM1 PUF domain R8-VYR (Homo sapiens, UniProt Q14671 828-1176, N1122V;Q1126R)
# Summary of the method: (§1)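 The interaction score is the log change in variant frequency from input to selection. Scores were computed in log2 with a pseudocount of 1 for absent variants, using Illumina sequencing of PCR-amplified repeat regions. The input came from four days on SC-Leu and the selection from four days on SC-Leu-His + 0.5 mM 3-AT. The cells were strain YBZ-1 (LexA–MS2 coat fusion, HIS3 reporter) co-expressing Pumilio-1 PUF domain libraries and matching RNA elements from a centromeric plasmid.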
# PUM1 PUF domain R8-HFM = PUM1 PUF domain R8-HFM (Homo sapiens, UniProt Q14671 828-1176, N1122H;Y1123F;Q1126M)
# Summary of the method: as §1
# PUM1 PUF domain R3-WFG = PUM1 PUF domain R3-WFG (Homo sapiens, UniProt Q14671 828-1176, C935W;R936F;Q939G)
# Summary of the method: as §1
# PUM1 PUF domain R5-DQE = PUM1 PUF domain R5-DQE (Homo sapiens, UniProt Q14671 828-1176, C1007D;R1008Q;Q1011E)
# Summary of the method: as §1
# PUM1 PUF domain R6-KWL = molecular target: T1, PUM1 PUF domain R6-KWL (Homo sapiens, UniProt Q14671 828-1176, N1043K;Y1044W;Q1047L)
# T1 sequence: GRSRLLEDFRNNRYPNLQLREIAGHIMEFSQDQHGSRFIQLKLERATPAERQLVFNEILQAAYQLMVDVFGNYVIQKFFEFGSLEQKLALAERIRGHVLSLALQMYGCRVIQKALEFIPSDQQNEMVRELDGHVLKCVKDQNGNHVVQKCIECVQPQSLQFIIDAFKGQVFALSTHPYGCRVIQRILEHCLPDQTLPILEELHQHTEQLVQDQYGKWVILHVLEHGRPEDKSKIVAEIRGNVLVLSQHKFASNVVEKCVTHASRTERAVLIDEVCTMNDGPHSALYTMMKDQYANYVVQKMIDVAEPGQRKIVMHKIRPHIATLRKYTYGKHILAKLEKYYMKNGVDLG
# Summary of the method: as §1
# PUM1 PUF domain R7-DWE = PUM1 PUF domain R7-DWE (Homo sapiens, UniProt Q14671 828-1176, S1079D;N1080W)
# Summary of the method: as §1
# PUM1 PUF domain R5-KQS = PUM1 PUF domain R5-KQS (Homo sapiens, UniProt Q14671 828-1176, C1007K;R1008Q;Q1011S)
# Summary of the method: as §1
# PUM1 PUF domain R3-AFP = PUM1 PUF domain R3-AFP (Homo sapiens, UniProt Q14671 828-1176, C935A;R936F;Q939P)
# Summary of the method: as §1
# PUM1 PUF domain R5-KAR = PUM1 PUF domain R5-KAR (Homo sapiens, UniProt Q14671 828-1176, C1007K;R1008A;Q1011R)
# Summary of the method: as §1
# PUM1 PUF domain R5-EWF = PUM1 PUF domain R5-EWF (Homo sapiens, UniProt Q14671 828-1176, C1007E;R1008W;Q1011F)
# Summary of the method: as §1
sequence,measurement,setting,value
GGCUAGAACUAGUGGAUCCCCCGGCGCCCGGCGGCUCGAGCCCGGGUAAGCGUAAAUAGUCUGCAUGCCGCCGGGCGCCAUGCCUGCAGGUCGACUCUAGAAAACAUG,binding signal,PUM1 PUF domain R8-VYR,5.17 log2 enrichment (interaction score)
same,binding signal,PUM1 PUF domain R8-HFM,2.95 log2 enrichment (interaction score)
GGCUAGAACUAGUGGAUCCCCCGGCGCCCGGCGGCUCGAGCCCGGGUAAGUGUAAUUAGUCUGCAUGCCGCCGGGCGCCAUGCCUGCAGGUCGACUCUAGAAAACAUG,binding signal,PUM1 PUF domain R3-WFG,2.57 log2 enrichment (interaction score)
GGCUAGAACUAGUGGAUCCCCCGGCGCCCGGCGGCUCGAGCCCGGGUAAGUGUGAAUAGUCUGCAUGCCGCCGGGCGCCAUGCCUGCAGGUCGACUCUAGAAAACAUG,binding signal,PUM1 PUF domain R5-DQE,3.83 log2 enrichment (interaction score)
GGCUAGAACUAGUGGAUCCCCCGGCGCCCGGCGGCUCGAGCCCGGGUAAGUGUAAAUAGUCUGCAUGCCGCCGGGCGCCAUGCCUGCAGGUCGACUCUAGAAAACAUG,binding signal,PUM1 PUF domain R6-KWL,5.66 log2 enrichment (interaction score)
same,binding signal,PUM1 PUF domain R7-DWE,2.44 log2 enrichment (interaction score)
same,binding signal,PUM1 PUF domain R5-KQS,0.39 log2 enrichment (interaction score)
same,binding signal,PUM1 PUF domain R8-VYR,4.52 log2 enrichment (interaction score)
same,binding signal,PUM1 PUF domain R3-AFP,5.95 log2 enrichment (interaction score)
GGCUAGAACUAGUGGAUCCCCCGGCGCCCGGCGGCUCGAGCCCGGGUAAGUGUUAAUAGUCUGCAUGCCGCCGGGCGCCAUGCCUGCAGGUCGACUCUAGAAAACAUG,binding signal,PUM1 PUF domain R5-KAR,2.72 log2 enrichment (interaction score)
same,binding signal,PUM1 PUF domain R5-EWF,3.15 log2 enrichment (interaction score)
GGCUAGAACUAGUGGAUCCCCCGGCGCCCGGCGGCUCGAGCCCGGGUAAGUGUAAGUAGUCUGCAUGCCGCCGGGCGCCAUGCCUGCAGGUCGACUCUAGAAAACAUG,binding signal,PUM1 PUF domain R3-WFG,2.77 log2 enrichment (interaction score)
GGCUAGAACUAGUGGAUCCCCCGGCGCCCGGCGGCUCGAGCCCGGGUAAGUGUCAAUAGUCUGCAUGCCGCCGGGCGCCAUGCCUGCAGGUCGACUCUAGAAAACAUG,binding signal,PUM1 PUF domain R5-KAR,4.29 log2 enrichment (interaction score)
same,binding signal,PUM1 PUF domain R5-KQS,3.98 log2 enrichment (interaction score)
